From PubChem BioAssay (Tox21) come the findings set out here.

Test [1] can be described thus: Nuclear factor erythroid 2-related factor 2/antioxidant responsive element (Nrf2/ARE) small molecule agonists: luciferase reporter gene qHTS assay in human keratinocytes (AID 1919969; note: nearly all actives have a fitted effect of over 35% in size; note: potency is the fitted concentration of half-maximal effect). (A reporter such as luciferase makes a cellular process visible.)
The target of test [2] is Gonadotropin-releasing hormone receptor (Homo sapiens) (UniProt P30968). As to the kind of experiment: Human gonadotropin-releasing hormone receptor (GnRHR) small molecule agonists, calcium flux assay in GnRHR-HEK293 cells (AID 1920063). Note: nearly all actives have a fitted effect of over 35% in size. Put shortly: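 We seeded human GnRHR-expressing HEK293 cells for 18 hours, loaded them with calcium dye for an hour at 37 C, added test compounds, and recorded fluorescence intensity kinetically for three minutes.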
Gonadotropin-releasing hormone receptor (Homo sapiens), sequence (P30968 whole entry, looked up): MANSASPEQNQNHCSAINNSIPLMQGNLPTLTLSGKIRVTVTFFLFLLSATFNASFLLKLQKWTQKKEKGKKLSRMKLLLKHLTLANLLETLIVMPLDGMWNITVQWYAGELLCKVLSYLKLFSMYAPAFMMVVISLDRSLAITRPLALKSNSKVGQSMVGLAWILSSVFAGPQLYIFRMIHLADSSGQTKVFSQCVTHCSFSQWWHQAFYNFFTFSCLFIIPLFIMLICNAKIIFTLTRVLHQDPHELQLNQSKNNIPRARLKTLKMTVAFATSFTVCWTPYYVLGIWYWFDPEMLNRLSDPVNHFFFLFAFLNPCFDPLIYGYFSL
(In general: A change in cytosolic calcium serves as a functional read-out for many receptors and channels.)

Test [3] has as its target KiSS-1 receptor (Homo sapiens) (UniProt Q969F8). As to the kind of experiment: Human kisspeptin (KISS1R) small molecule agonists, calcium flux assay in KISS1R-HEK293 cells (AID 1920064; active = well fitted activation curve with a large enough effect in the repeat runs). Put shortly: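 Kinetic calcium assay, 1 s sampling over 3 min at Ex/Em 480/540, in HEK293 cells engineered with human KISS1R; compounds delivered in DMSO after 1 h dye loading.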
The nature of test [4]: G protein-coupled receptor (GPCR) small molecule agonists, calcium flux assay: HEK293 wild type cell line counter screen (AID 1920065). In outline: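 Calcium-sensitive dye, loaded 1 h at 37 C into cells cultured 18 h, reports compound-evoked calcium release as fluorescence (Ex/Em 480/540), measured over 3 min. Agonist mode; 15-point titrations, triplicate.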
Test [5] in a line: p53 small molecule agonists, cell-based qHTS assay with human liver microsomes (AID 1963577). Put shortly:
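Cells carrying a p53-responsive bla reporter were rested 5 h (37 C, 5% CO2) before compound transfer. Human liver microsomes plus NADPH, 0.5 mg/mL final apiece, supplied metabolism during the 16 h 37 C exposure.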
For orientation: qHTS replaces the single test concentration by a dilution series.

Test [6] in a line: p53 small molecule agonists, cell-based qHTS assay with rat liver microsomes (AID 1963578). In outline: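 Fluorescence from a beta-lactamase reporter under a p53 response element was measured after cells had been incubated 16 h at 37 C with test compound and rat liver microsomes plus NADPH (0.5 mg/mL final each).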
Test [7] in a line: p53 small molecule agonists, cell-based qHTS assay with human liver microsomes: qHTS cell viability counter screen (AID 1963579). Note: nearly all actives have a fitted effect of over 45% in size. In outline:
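Seed p53RE-bla cells at 4,000 per well; incubate 5 h at 37 C; add compound, human liver microsomes and NADPH; incubate 16 h at 37 C; add CellTiter-Glo; after 30 min at room temperature, read luminescence.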

The nature of test [8]: p53 small molecule agonists, cell-based qHTS assay with rat liver microsomes: qHTS cell viability counter screen (AID 1963580). Note: nearly all actives have a fitted effect of over 45% in size. Put shortly: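 In HCT-116 cells carrying a p53 response element-bla reporter, compounds were metabolically activated in situ by rat liver microsomes with NADPH over 16 h. Cell ATP content then served as the cytotoxicity measure.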
Test [9] is described as follows: p53 small molecule agonists, cell-based qHTS assay: qHTS cell viability counter screen (AID 1963581). Note: nearly all actives have a fitted effect of over 45% in size. Put shortly:
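Following 5 h attachment, HCT-116 p53RE-bla cells took up compound for 16 h at 37 C; the reporter was read with B/G FRET substrate (2 h RT), and viability then via CellTiter-Glo ATP luminescence.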

For test [10], the target named is 5-hydroxytryptamine receptor 2A (Homo sapiens) (UniProt P28223). As to the kind of experiment: 5-hydroxytryptamine receptor 2A (HTR2A) small molecule antagonists, cell-based qHTS assay (AID 1963586). Note: nearly all actives have a fitted effect of over 45% in size. Note: potency is the fitted concentration of half-maximal effect. In outline: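 Antagonist-mode intracellular calcium assay: DOI (4 nM) added after 5 min compound pre-incubation at room temperature to dye-loaded HTR2A-CHO cells. Fluorescence followed for 3 min, sampled every second.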
5-hydroxytryptamine receptor 2A (Homo sapiens), sequence (P28223 whole entry, looked up): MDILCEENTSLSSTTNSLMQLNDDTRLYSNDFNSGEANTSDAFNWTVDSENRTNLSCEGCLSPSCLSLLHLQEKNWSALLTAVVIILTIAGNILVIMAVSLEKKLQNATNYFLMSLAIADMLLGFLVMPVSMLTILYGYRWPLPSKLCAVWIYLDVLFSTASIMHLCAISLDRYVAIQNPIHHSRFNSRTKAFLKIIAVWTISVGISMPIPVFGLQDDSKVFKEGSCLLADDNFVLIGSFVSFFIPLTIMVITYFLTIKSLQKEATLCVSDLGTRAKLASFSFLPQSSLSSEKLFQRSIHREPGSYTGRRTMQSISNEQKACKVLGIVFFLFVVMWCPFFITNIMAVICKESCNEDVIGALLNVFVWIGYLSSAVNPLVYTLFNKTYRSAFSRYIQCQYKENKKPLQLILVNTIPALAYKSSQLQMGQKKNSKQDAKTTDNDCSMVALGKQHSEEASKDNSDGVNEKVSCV

For test [11] the target is unchanged. The experiment in a line: 5-hydroxytryptamine receptor 2A (HTR2A) small molecule agonists, cell-based qHTS assay (AID 1963587). Note: nearly all actives have a fitted effect of over 30% in size. Put shortly:
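HTR2A-CHO cells, plated 18 h at 37 C/5% CO2, dye-loaded 1 h at 37 C; compounds in DMSO added by pin tool (agonist mode). Intracellular calcium flux read as kinetic fluorescence on FDSS over 2 min at 1 s intervals.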

Test [12] has as its target Muscarinic acetylcholine receptor M1 (Homo sapiens) (UniProt P11229). As to the kind of experiment: Cholinergic receptor muscarinic 1 (CHRM1) small molecule antagonists, cell-based qHTS assay (AID 1963588). Note: nearly all actives have a fitted effect of over 40% in size. Put shortly:
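CHRM1-CHO calcium-flux assay, antagonist mode. Cells were seeded 18 h, dye-loaded 1 h at 37 C and given compound for 5 min at RT, then acetylcholine was added at 50nM. FDSS fluorescence was read 3 min; 15 concentrations, three runs.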

For test [13] the target is unchanged. The experiment in a line: Cholinergic receptor muscarinic 1 (CHRM1) small molecule agonists, cell-based qHTS assay (AID 1963589). Note: nearly all actives have a fitted effect of over 35% in size. In outline: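 Measures agonist-induced intracellular calcium rise. Stable human CHRM1 CHO line, 1 h dye load at 37 C, compounds from DMSO, kinetic fluorescence read.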
The target of test [14] is Beta-2 adrenergic receptor (Homo sapiens) (UniProt P07550). The experiment in a line: Adrenergic beta2 receptor (ADRB2) small molecule antagonists, cell-based qHTS assay (AID 1963592). Note: series mostly up to about 92 µM; nearly all actives have a fitted effect of over 50% in size. In outline: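 Cells (CHO, stable ADRB2 overexpression) incubated 18-20hr at 37C; compounds added from DMSO; agonist mix (1nM isoproterenol, 100uM IBMX, 25uM Ro-20-1724) added; 0.5hr RT; d2-cAMP and anti-cAMP-cryptate added; 1hr RT; 665/615 nm read.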
Beta-2 adrenergic receptor (Homo sapiens), sequence (P07550 whole entry, looked up): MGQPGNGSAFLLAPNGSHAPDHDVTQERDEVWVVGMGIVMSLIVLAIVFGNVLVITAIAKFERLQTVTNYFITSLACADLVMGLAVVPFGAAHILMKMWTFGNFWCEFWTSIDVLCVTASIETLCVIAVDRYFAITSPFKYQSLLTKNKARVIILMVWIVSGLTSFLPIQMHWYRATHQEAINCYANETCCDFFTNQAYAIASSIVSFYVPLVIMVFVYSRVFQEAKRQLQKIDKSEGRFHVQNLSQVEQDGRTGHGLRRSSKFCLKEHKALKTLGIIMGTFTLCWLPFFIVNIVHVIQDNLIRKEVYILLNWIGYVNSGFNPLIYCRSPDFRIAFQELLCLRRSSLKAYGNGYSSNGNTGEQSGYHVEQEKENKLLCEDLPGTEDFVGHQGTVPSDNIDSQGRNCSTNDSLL

Test [15] concerns the target D(2) dopamine receptor (Homo sapiens) (UniProt P14416). The experiment in a line: Dopamine D2 receptor (DRD2) small molecule agonists, cell-based qHTS assay (AID 1963594). Note: nearly all actives have a fitted effect of over 35% in size. In outline: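 HEK293 cells stably expressing DRD2 were cultured 24 h at 37 C, then given Ro20-1724 (0.1 mM final) and compounds for 10 min at room temperature. NKH477 (200nM) was then added for 30 min. cAMP was read by HTRF.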

Test [16] has the same target. As to the kind of experiment: Dopamine D2 receptor (DRD2) small molecule antagonists, cell-based qHTS assay (AID 1963595; active = well fitted inhibition curve with a large enough effect in the signal ratio in the repeat runs, with a control signal flat; the % refers to the signal ratio; note: potency is the fitted concentration of half-maximal effect). Put shortly:
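HTRF cAMP read-out at 665 and 620 nm emission (340 nm excitation). Antagonist mode: compounds were tested against 12 nM quinpirole in DRD2-HEK293 cells, with 200 nM NKH477 raising cAMP and 0.1 mM Ro20-1724 blocking its breakdown.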

The nature of test [17]: p53 small molecule agonists, cell-based qHTS assay (AID 1963582; active = well fitted activation curve with a large enough effect in the signal ratio in the repeat runs, not every such curve was filed as active; the % refers to the signal ratio). Put shortly: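 In this cell-based concentration-response screen, a p53 response element drives beta-lactamase; cells received DMSO-borne compounds after 5 h culture and were incubated a further 16 h before FRET substrate development.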
A short description of test [18]: cAMP Responsive Elements (CRE) small molecule antagonists, cell-based qHTS assay (AID 1963591; active = well fitted inhibition curve with a large enough effect in the signal ratio in the repeat runs, not every such curve was filed as active; the % refers to the signal ratio). In outline: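 HEK293T cells carrying a CRE-driven beta-lactamase reporter receive compound and NKH477 (0.25 uM final) for 3 h. Fluorescence from LiveBLAzer B/G FRET substrate is read after 2 h at room temperature.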
The target in test [19] is Beta-2 adrenergic receptor (Homo sapiens) (UniProt P07550). As to the kind of experiment: Adrenergic beta2 receptor (ADRB2) small molecule agonists, cell-based qHTS assay (AID 1963593).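 Note: CHO cells stably overexpressing human ADRB2.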 In outline: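 CHO cells stably over-expressing ADRB2 were plated overnight at 37C, then dosed with compounds plus a stimulation mix containing 100uM IBMX and 25uM Ro-20-1724 for 0.5hr at room temperature. cAMP was measured by HTRF competition, 1hr.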

The nature of test [20]: cAMP Responsive Elements (CRE) small molecule agonists, cell-based qHTS assay (AID 1963590). In outline: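 A CRE-responsive beta-lactamase reporter in HEK 293T cells was used. Treatment ran 3 h at 37 C; detection used LiveBLAzer B/G FRET substrate for 2 h at room temperature.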

Values without a mark were called inactive. Records with an inconclusive call do not appear. Calls of active or inactive are those of the source. Unless noted, calls come from the whole dose curve.

KiSS-1 receptor (Homo sapiens), sequence (Q969F8 whole entry, looked up): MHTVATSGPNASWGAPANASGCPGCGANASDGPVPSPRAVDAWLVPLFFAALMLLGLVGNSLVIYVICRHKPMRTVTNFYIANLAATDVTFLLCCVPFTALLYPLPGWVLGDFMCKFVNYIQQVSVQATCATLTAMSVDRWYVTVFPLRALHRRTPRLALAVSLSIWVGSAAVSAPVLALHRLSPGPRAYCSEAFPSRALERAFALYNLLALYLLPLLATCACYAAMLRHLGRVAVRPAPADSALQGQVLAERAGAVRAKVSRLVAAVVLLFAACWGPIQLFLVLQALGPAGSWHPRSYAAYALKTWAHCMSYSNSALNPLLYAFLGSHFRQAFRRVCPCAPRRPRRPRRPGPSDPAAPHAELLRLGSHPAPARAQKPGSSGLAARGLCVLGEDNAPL
Muscarinic acetylcholine receptor M1 (Homo sapiens), sequence (P11229 whole entry, looked up): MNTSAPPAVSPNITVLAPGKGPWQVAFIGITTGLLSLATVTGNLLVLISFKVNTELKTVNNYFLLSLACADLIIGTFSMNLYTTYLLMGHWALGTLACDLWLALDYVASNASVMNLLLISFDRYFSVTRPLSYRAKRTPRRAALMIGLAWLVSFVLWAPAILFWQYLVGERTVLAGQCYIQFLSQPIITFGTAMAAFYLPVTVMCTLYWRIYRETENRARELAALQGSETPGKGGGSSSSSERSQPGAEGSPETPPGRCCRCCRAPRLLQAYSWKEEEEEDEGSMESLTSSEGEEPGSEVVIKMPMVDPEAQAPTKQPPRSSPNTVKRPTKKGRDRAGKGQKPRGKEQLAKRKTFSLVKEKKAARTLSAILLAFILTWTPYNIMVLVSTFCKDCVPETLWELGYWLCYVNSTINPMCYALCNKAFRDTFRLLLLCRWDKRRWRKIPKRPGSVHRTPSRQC
D(2) dopamine receptor (Homo sapiens), sequence (P14416 whole entry, looked up): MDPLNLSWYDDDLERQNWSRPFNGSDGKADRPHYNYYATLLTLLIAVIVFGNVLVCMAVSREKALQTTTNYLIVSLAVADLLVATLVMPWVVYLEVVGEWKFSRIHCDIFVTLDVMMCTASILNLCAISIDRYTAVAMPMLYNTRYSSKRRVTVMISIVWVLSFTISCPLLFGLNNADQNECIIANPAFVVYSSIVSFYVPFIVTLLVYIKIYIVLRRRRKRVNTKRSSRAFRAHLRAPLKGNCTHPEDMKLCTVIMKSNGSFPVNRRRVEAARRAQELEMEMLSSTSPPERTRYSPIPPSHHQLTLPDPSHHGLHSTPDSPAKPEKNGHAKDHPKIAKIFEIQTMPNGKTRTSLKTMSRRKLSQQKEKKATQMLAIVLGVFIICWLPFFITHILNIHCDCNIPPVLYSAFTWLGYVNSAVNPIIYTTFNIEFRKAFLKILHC

With `O=c1cc(-c2ccccc2)oc2cc(O)cc(O)c12`, the Potency in test [1] is 24.3 µM (active). Further, the Potency result in test [2], in test [3], in [4], in test [5], in test [6] and in [7] was “inactive” throughout. For the same compound, the Potency result in test [8], in test [9], in test [10], in test [11], in [12] and in [13] was “inactive” each time. The Potency result in [14], in test [15] and in test [16] was “inactive” each time.
For the compound `Oc1ccc(CCNCCCCCCNCCc2ccccc2)cc1O`, the Potency entry in [1], in test [2], in [3], in [4], in test [5] and in test [6] was “inactive” each time. Also, the Potency result in test [7], in [8], in test [17], in test [11], in test [12] and in test [13] was “inactive” throughout. For the same compound, the Potency result in [14] and in [15] was “inactive” each time. The Potency in [16] was 8.41 µM (active).
As to `NCCCOCCOCCOCCCN`, the Potency entry in [1], in test [2], in test [3], in test [4], in test [5] and in [6] was “inactive” throughout. The Potency result in test [7], in [8], in test [9], in test [10], in [11] and in [12] was “inactive” each time. Further, the Potency result in [13], in test [14] and in [16] was “inactive” each time.
Turning to `CC1=NN(c2cc(Cl)c(S(=O)(=O)O)cc2Cl)C(=O)C1N=Nc1ccc(S(=O)(=O)O)cc1` (stereo not given), the Potency entry in test [1], in test [2], in [3], in [4], in test [5] and in test [6] was “inactive” each time. The Potency result in test [7], in test [9], in test [17], in test [10], in test [12] and in [13] was “inactive” each time. Also, the Potency result in test [18], in test [14], in test [19], in test [15] and in [16] was “inactive” throughout.
Take `O=c1[nH]c2ccccc2n1CCCN1CCN(C(c2ccccc2)c2ccccc2)CC1`: the Potency result in [1], in [2], in test [3], in test [4], in [5] and in test [6] was “inactive” in each case. Also, the Potency result in [7], in test [8], in test [11], in test [12], in test [13] and in [14] was “inactive” in each case. The Potency entry in test [15] is “inactive”. The Potency in test [10] is 0.0052 µM (active); in test [16] it was 11.9 µM (active).
For `CNC(=S)NC`, the Potency result in test [1], in [2], in test [3], in [4], in test [5] and in test [6] was “inactive” each time. Besides, the Potency result in test [7], in test [8], in test [10], in test [11], in test [12] and in test [13] was “inactive” in each case. The Potency result in test [14], in test [19], in [15] and in test [16] was “inactive” in each case.
For the compound `CCCCCc1ccc(O)cc1`, in test [1], the Potency was 34.4 µM (active). For the same compound, the Potency entry in test [2], in test [3], in [4], in [5], in [6] and in test [7] was “inactive” each time. The Potency entry in test [9], in test [17], in test [10], in test [20], in test [18] and in test [14] was “inactive” each time. In addition, the Potency entry in test [19], in test [15] and in test [16] was “inactive” in each case.
